CYP2C9 act: CYP2C9 (human) activation; recombinant CYP2C9, luciferin-H conversion, luminescence; stronger effect = higher value; factor 1 = untreated enzyme, 0 = blocked; activation factor at 5 µM; P11712; 96,000 compounds, 1.4% hits; AID 1024;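 active means activation factor of 2 or more for CYP2C9 at a 5 µM dose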
sEH inh: blocks human soluble epoxide hydrolase activity. P34913. inhibition, % at 2 µM. 91,000 compounds, 0.34% hits. AID 707. recombinant human sEH enzymatic activity assay; in the data active means inhibition above about 80%
Target sequence (P34913 whole entry, looked up): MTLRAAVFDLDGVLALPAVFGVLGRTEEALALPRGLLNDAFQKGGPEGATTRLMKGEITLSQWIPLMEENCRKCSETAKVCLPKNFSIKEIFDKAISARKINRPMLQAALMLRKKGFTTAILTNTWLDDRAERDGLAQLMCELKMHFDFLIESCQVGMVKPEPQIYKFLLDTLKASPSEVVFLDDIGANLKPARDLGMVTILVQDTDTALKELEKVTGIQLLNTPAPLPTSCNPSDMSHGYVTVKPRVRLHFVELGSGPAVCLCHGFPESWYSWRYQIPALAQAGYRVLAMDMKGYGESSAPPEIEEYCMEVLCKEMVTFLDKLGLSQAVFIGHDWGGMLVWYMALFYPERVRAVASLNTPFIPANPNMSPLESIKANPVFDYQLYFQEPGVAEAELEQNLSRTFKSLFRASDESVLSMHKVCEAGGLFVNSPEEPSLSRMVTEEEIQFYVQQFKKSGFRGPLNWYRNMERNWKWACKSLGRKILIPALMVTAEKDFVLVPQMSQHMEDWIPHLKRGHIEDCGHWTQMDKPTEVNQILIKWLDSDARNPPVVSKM
CYP2C9 inhib: human CYP2C9 inhibition; P11712; CYP2C9 Supersomes, luciferin-H conversion, luminescence; inhibition, % at 5 µM; 96,000 compounds, 20% hits; AID 777;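 active means blocking of liver enzyme CYP2C9 beyond about 50% at 5 µM, limit read from the data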
sEH activator: soluble epoxide hydrolase (human) activation. 91,000 compounds, 0.04% hits. P34913. activation, % at 2 µM. purified human sEH enzymatic activity, activator screen; in the data active means activation above about 37%
CYP2C19 inh: blocks human cytochrome P450 2C19 | 96,000 compounds, 21% hits | inhibition, % at 5 µM | AID 778 | CYP2C19 Supersomes, luciferin-H EGE luminescence, 30 min | P33261;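 active means CYP2C19 inhibition above a set limit at 5 µM in the primary screen, cut at about 50% in these data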
CYP2C19 act: activators of human cytochrome P450 2C19. P33261. recombinant CYP2C19, luciferin-H EGE luminescence; stronger effect = higher value; 0 = fully inhibited enzyme, 1 = untreated enzyme. activation factor at 5 µM. 96,000 tested, under 10 active. AID 1025;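 active means activation factor of at least 2 at 5 µM in the primary screen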
A number is an active result; i = inactive; nt = no result shown. Sampled rows, rich in hits. Any-hit rate of the full collection: about 27%.

SMILES	CYP2C9 act	sEH inh	CYP2C9 inhib	sEH activator	CYP2C19 inh	CYP2C19 act
COC(=O)Cn1cc(C(=O)OC)c2ccccc21	i	i	i	i	i	i
CCOC(=O)c1nnn(-c2nonc2N)c1CS(=O)(=O)c1ccccc1	i	i	i	i	63	i
CCC(C)NC(=O)CC1Oc2ccc(C)cc2NC1=O (centres undefined)	i	nt	i	nt	i	i
COc1ccc(C)cc1NC(=O)CN1CCN(S(=O)(=O)c2ccc(Br)cc2)CC1	i	i	i	i	i	i
CCOC(=O)c1ccc2c(c1)nc(SCC(=O)c1cc3ccccc3o1)n2CC	i	i	78	i	i	i
COc1ccc(C2C(C(C)=O)=C(O)C(=O)N2c2ccc(Br)cn2)cc1 (centres undefined)	i	i	i	i	i	i
COC(=O)c1ccc(OC)c(CSc2nnc(COc3ccccc3)o2)c1	i	i	i	i	i	i
Cc1c(-c2ccc(F)cc2)nc(N)c(C#N)c1-c1cccs1	i	i	i	i	i	i
COc1ccc(OC)c(C(=O)CSc2nc3cccnc3n2C)c1	i	i	77	i	98	i
Cn1c(NC(=O)c2ccccc2F)cc(=O)n(C)c1=O	i	i	i	i	i	i
O=C(CCn1nnc(-c2cccs2)n1)NC1CCCCC1	i	i	i	i	76.2	i
CCOc1ccc(C/C(N)=N/n2cnnc2)cc1	i	i	i	i	i	i
CCOC(=O)c1c(-c2ccc(Cl)cc2)c(C#N)c(=O)n(N)c1N	i	i	i	i	i	i
CCOC(=O)C1=C(Cn2ccc(C(F)(F)F)n2)NC(=O)NC1c1ccc2c(c1)OCO2 (centres undefined)	i	i	65	i	72	i
CC(C)NS(=O)(=O)c1ccc(OCC(=O)NCc2ccc3c(c2)OCO3)c(Cl)c1	i	i	94	i	97	i
Cc1cc(NC(=O)CCC(=O)N(c2ccccc2)C2(C(=O)NC3CCCCC3)CCCC2)no1	i	i	i	i	i	i
O=C(CSC1=Nc2ccccc2C2=NC(CC(=O)NC3CCCCC3)C(=O)N12)NCc1ccco1 (centres undefined)	i	i	i	i	i	i
CC1=C(C#N)C(C(F)(F)F)(C(F)(F)F)N=C(c2ccco2)N1	i	i	75	i	82	i
CCCOC(=O)c1ccc(NC(=O)CCC(=O)OCC)cc1	i	i	59.2	i	64.0	i
Cc1cc(Cl)c(S(=O)(=O)N2CCN(c3ccccc3)CC2)cc1OCC(N)=O	nt	i	nt	i	nt	nt
Cc1ccc(C(=O)N2CCN(c3ccc([N+](=O)[O-])c(NCc4ccco4)c3)CC2)cc1	i	i	74	i	i	i
CCOC(=O)c1sc2ncn(C(C)C(=O)OCC)c(=O)c2c1C (centres undefined)	i	i	75	i	81	i
COC(=O)c1cc(-c2ccccc2)sc1NC(=O)CN1C(=O)c2ccccc2C1=O	i	i	i	i	i	i
CC(C)NS(=O)(=O)c1ccc(OCC(=O)NCCC2=CCCCC2)cc1	i	i	i	i	56	i
COCCn1c(C)cc(C(=O)CSc2nnc(C)s2)c1C	i	nt	i	nt	i	i
SMILES	CYP2C9 act	sEH inh	CYP2C9 inhib	sEH activator	CYP2C19 inh	CYP2C19 act
Cc1ccc(CC(=O)Nc2nc3c(s2)CCCC3)cc1	i	i	87	i	i	i
CCOC(=O)c1c(C)[nH]c(C)c1C(=O)CSc1nnnn1-c1ccccc1	i	i	88.1	i	99.0	i
Cc1cccc(C2=N/C(=C\c3cccnc3)C(=O)O2)c1	i	i	i	i	i	i
Cc1cc(NCCCN2CCOCC2)n2nc(C)c(-c3ccc(F)cc3)c2n1	i	i	i	i	i	i
COc1ccc(-c2c3c(nc4sc5c(Cl)nc(C)nc5c24)CCC3)cc1	i	i	58	i	i	i
COc1ccc(Cl)cc1NC(=O)c1cccnc1	2.6	i	i	i	i	i
CCN(CC)C(=O)CSc1nc2cc3c(cc2c(=O)n1Cc1ccc2c(c1)OCO2)OCO3	i	nt	i	nt	i	i
Cc1onc(-c2c(F)cccc2Cl)c1C(=O)OCC(=O)NC(c1ccccc1)c1ccccc1	i	i	84	i	i	i
COc1ccc(CCN(Cc2nc(-c3ccccc3)no2)Cc2nc(-c3ccccc3)no2)cc1OC	i	i	86.1	i	53.7	i
CC(C)n1cnc2cc(NCc3ccco3)ccc21	i	i	i	i	i	i
CNc1nc(CCN2C(=O)c3ccccc3C2=O)cs1	i	i	i	i	82	i
CCOc1ccc(NC2c3ccccc3C(=O)N2Cc2ccc3c(c2)OCO3)cc1 (centres undefined)	i	i	98.5	i	99.3	i
CCN1CCN(Cc2nc3c(c(=O)n(C)c(=O)n3C)n2CCCc2ccccc2)CC1	i	nt	i	nt	i	i
COc1ccc2c(c1OC)C(=O)N(c1cccc(C)c1)C2=O	3.1	i	i	i	i	i
CCOC(=O)c1ccc(S(=O)(=O)N2CCC(C(=O)OCC)CC2)cc1	i	i	i	i	i	i
O=C(CCc1ccc(S(=O)(=O)N2CCOCC2)cc1)Oc1ccccc1	i	i	i	i	i	i
COc1ccccc1N1C(=O)CCC1(C#N)c1ccc(Br)cc1 (centres undefined)	i	i	68.6	i	59.4	i
Cc1cc(N2CC(=O)N(CCc3ccccc3)C(=O)C2)n2ncnc2n1	i	i	i	i	i	i
CC1CC(C)(C)N2C(=O)C3(Nc4ccccc4S3)c3cccc1c32 (centres undefined)	i	i	i	i	52	i
COc1cc(CNc2ccc3c(c2)CCC3)cc(OC)c1O	i	i	i	i	i	i
CC(=O)NCC(=O)N(C)C(C(=O)Nc1ccc(C(C)C)cc1)c1ccccc1 (centres undefined)	i	i	i	i	i	i
Cc1ccccc1OCc1nnc2n1CC(C)S2 (centres undefined)	i	i	i	i	i	i
CCOP(=O)(c1c(F)c(F)c(F)c(F)c1F)C1(O)CCCCC1 (centres undefined)	i	i	i	i	i	i
CCOc1cc(N2CCOCC2)c(OCC)cc1NC(=O)CCS(=O)(=O)c1ccc(Cl)cc1	i	i	i	i	i	i
CCOC(=O)COc1c(OC)cc(Cl)cc1C1Nc2ccccc2C(=O)N1c1ccccc1 (centres undefined)	i	i	98.3	i	95.1	i
SMILES	CYP2C9 act	sEH inh	CYP2C9 inhib	sEH activator	CYP2C19 inh	CYP2C19 act
CCOc1ccccc1N(CC(=O)NCc1ccc(OC)cc1)S(C)(=O)=O	i	i	62.2	i	88.9	i
Cc1nc(C2CC(=O)OC23CCCCC3)cs1 (centres undefined)	i	nt	i	nt	78	i
CCOC(=O)CSc1nc2ccccc2c(=O)n1CCN1CCOCC1	nt	i	nt	i	nt	nt
COc1ccc(CC(=O)Nc2ccc3c(c2)OCO3)cc1S(=O)(=O)N1CCOCC1	i	i	i	i	i	i
O=Cc1c(Sc2ccccn2)nc2ccccn2c1=O	nt	i	nt	i	nt	nt
CC(C)(C)NC(=O)CC(c1ccccc1)c1ccccc1O (centres undefined)	i	i	96	i	90	i
COc1ccccc1NC(=O)c1nc[nH]c1C(=O)Nc1ccccc1OC	i	i	i	i	i	i
Cc1cc(NC(=O)CSc2cn(C)c3ccccc23)no1	i	i	i	i	95	i
O=C(c1cn(-c2ccccc2)nc1-c1ccncc1)n1nnc2ccccc21	nt	i	nt	i	nt	nt

Assay outcomes as filed in PubChem.
